# Results reported in PubChem BioAssay (EPA / NIEHS).
# Active and inactive are the calls of the source. Rule for the calls: active = hit-call score of the fitted dose curve at least 0.9, where 1 is the maximum; inactive = score below 0.9.
# Read-out: Vascular endothelial growth factor receptor 2 (Homo sapiens) (UniProt P35968)
# Test: BSK_4H_VEGFRII: BioMAP Diversity Plus: 4H Assay for Vascular endothelial growth factor receptor 2 (VEGFR2) Biomarker Activity (AID 2283031);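 for AC50: cell-surface VEGFR2 protein level quantified by ELISA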
# Settings: primary human endothelial cells (HUVEC); actives raise or lower the signal
# In short: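 In this multiplexed HUVEC system, biomarker ELISA was performed after 24 h chemical exposure. Parallel SRB staining (TCA fixation, 560 nm) tracked cytotoxicity; DMSO served as baseline.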
Structure (SMILES),outcome,AC50
O=[N+]([O-])c1cc(C(F)(F)F)ccc1Cl,inactive,–
BrC1CCC(Br)C(Br)CCC(Br)C(Br)CCC1Br (stereo not given),–,2620 nM (active)
CC(=O)[C@H]1CC[C@H]2[C@@H]3CC=C4C[C@@H](O)CC[C@]4(C)[C@H]3CC[C@]12C,inactive,–
CCn1c2ccccc2c2cc(N)ccc21,inactive,–
COc1cc(C=O)ccc1OC(=O)C(C)C,inactive,–
CC1CCC(C(C)CS)CC1S (stereo not given),inactive,–
c1ccc2c(c1)c1cccc3ccc4cccc2c4c31,inactive,–
CC(C)Oc1ccccc1O,inactive,–
O=C=NC1CCC(CC2CCC(N=C=O)CC2)CC1 (stereo not given),inactive,–
CN(CCOc1ccc(CC2SC(=O)NC2=O)cc1)c1ccccn1 (stereo not given),inactive,–

# Read-out: Human Leukocyte Antigen - DR isotype (HLADR), HLA-DRA (gene 3122)
# Test: BSK_BE3C_HLADR: BioMAP Diversity Plus: BE3C Assay for Human Leukocyte Antigen - DR isotype (HLADR) Biomarker Activity (AID 2283032)
# Settings: primary human bronchial epithelial cells; actives raise or lower the signal
# In short: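 Chemicals are dosed onto BE3C bronchial epithelial cultures of human origin and left 24 h. HLA-DR is then measured by ELISA, and the endpoint is fitted in both directions using DMSO as the activity baseline.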
Structure (SMILES),outcome,AC50
N#Cc1ccc(CC(=NNC(=O)Nc2ccc(OC(F)(F)F)cc2)c2cccc(C(F)(F)F)c2)cc1,inactive,–
O=[N+]([O-])c1cc(C(F)(F)F)ccc1Cl,inactive,–
BrC1CCC(Br)C(Br)CCC(Br)C(Br)CCC1Br (stereo not given),–,1490 nM (active)
CC(=O)[C@H]1CC[C@H]2[C@@H]3CC=C4C[C@@H](O)CC[C@]4(C)[C@H]3CC[C@]12C,inactive,–
CCn1c2ccccc2c2cc(N)ccc21,–,2240 nM (active)
COc1cc(C=O)ccc1OC(=O)C(C)C,inactive,–
CCc1c(C)cc(N)c(CC)c1N,inactive,–
c1ccc2sc(SN(C3CCCCC3)C3CCCCC3)nc2c1,inactive,–
O=C(O)c1ccc([N+](=O)[O-])cc1,inactive,–
CC[Si](OC(C)=O)(OC(C)=O)OC(C)=O,inactive,–
CC1CCC(C(C)CS)CC1S (stereo not given),–,20000 nM (active)
O=C(O)C[C@H](O)C[C@H](O)/C=C/c1c(C2CC2)nc2ccccc2c1-c1ccc(F)cc1,–,28 nM (active)
c1ccc2c(c1)c1cccc3ccc4cccc2c4c31,inactive,–
O=C1OC2(c3cc(Br)c(O)c(Br)c3Oc3c2cc(Br)c(O)c3Br)c2c(Cl)c(Cl)c(Cl)c(Cl)c21,–,560 nM (active)
CNC[C@H](O)c1cccc(O)c1,inactive,–
Cc1ccc2n[nH]nc2c1,inactive,–
COC(=O)c1ccc(C)cc1,inactive,–
CC(C)Oc1ccccc1O,inactive,–
O=C=NC1CCC(CC2CCC(N=C=O)CC2)CC1 (stereo not given),inactive,–
O=P(c1ccccc1)(c1ccccc1)c1ccccc1,inactive,–
CN(CCOc1ccc(CC2SC(=O)NC2=O)cc1)c1ccccn1 (stereo not given),–,20000 nM (active)
CC(=O)Nc1ccccc1O,inactive,–
CCCCCCCCCC=O,–,20000 nM (active)
CCCCC/C=C/C=C/C=O,–,20000 nM (active)
CCCCCCCCC=O,inactive,–
